Screening results (PubChem BioAssay)
VLA-4 inh = inhibition in human VLA-4 binding assay, primary screen, VLA-4 allosteric modulator project, MLPCN library, flow cytometry, VLA-4 expressing cells; Integrin alpha-4 (Homo sapiens), P13612; ligand binding flow cytometry; inhibition, % (about 7 µM as worked out from the volumes in the protocol); 330,000 compounds, 0.2% hits; in the data active = inhibition above about 50%
pCIP destab = p/CIP-EGFP fusion destabilizers, primary screen, fluorescence, F442A cells. 16 h. Q05BA5. 290,000 compounds, 0.01% hits. decrease of EGFP signal, % at 10 µM. AID 1984, 2009;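 active = EGFP signal decrease of at least 30% at 10 µM or well 3 SD below plate mean, unless failing retest; inactive = the rest, including hits failing retest or dose response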
GPR7 antagonist = GPR7 receptor antagonists, primary screen, cell-based, fluorescence, single concentration | Neuropeptides B/W receptor type 1 (Homo sapiens), P48145 | GPR7-expressing cells, fluorescence antagonist assay | inhibition, % at 4.4 µM | 290,000 compounds, 1.1% hits | AID 1861, 2009; in the data active = inhibition above about 16%, passing the limit was not always enough;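 note: cells stimulated with the agonist NPW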
Target sequence (P48145 whole entry, looked up): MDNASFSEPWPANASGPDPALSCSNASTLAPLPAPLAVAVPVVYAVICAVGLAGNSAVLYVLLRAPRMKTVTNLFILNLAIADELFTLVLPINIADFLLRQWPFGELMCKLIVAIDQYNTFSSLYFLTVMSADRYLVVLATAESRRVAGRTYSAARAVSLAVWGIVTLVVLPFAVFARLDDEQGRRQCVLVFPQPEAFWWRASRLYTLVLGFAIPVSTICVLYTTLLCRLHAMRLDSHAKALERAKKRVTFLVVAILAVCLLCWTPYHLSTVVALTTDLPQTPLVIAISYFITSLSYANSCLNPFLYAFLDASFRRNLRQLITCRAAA
GASC-1 inh = inhibitors of GASC-1 histone demethylase, primary screen, biochemical, fluorescence, DELFIA europium. AID 2099, 2009. 330,000 compounds, 0.069% hits. inhibition, % at 2.35 µM. GST-JMJD2C(1-420) H3K9me3 demethylation. Lysine-specific demethylase 4C (Homo sapiens), Q9H3R0;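 active = more than half of a compound's replicate wells show inhibition beyond 50%, single wells judged on their own value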;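 note: signal counts dimethyl H3K9 product captured on neutravidin plate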
GPR7 antag conf = GPR7 receptor antagonists, confirmation, cell-based, fluorescence, single concentration | 2,400 compounds, 52% hits | inhibition, % at 4.4 µM | shares compounds with GPR7 antagonist | GPR7-expressing cells, calcium fluorescence antagonist mode; in the data active = inhibition above about 24%;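 note: stimulated with the GPR7 agonist NPW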
MCHR1 antagonist = MCHR1 antagonists in cells, counter-screen for GPR7 antagonist project, cell-based, fluorescence, human. shares compounds with GPR7 antagonist. MCHR1-expressing cells, fluorescence antagonist assay. AID 2148, 2009. 2,400 compounds, 62% hits. inhibition, % at 4.4 µM; in the data active = inhibition above about 22%
Hits are given with their value. Shown are actives, neighbours in structure and some others; about 1.2% of the full set was active somewhere.

For CN1CCCN(C(=O)c2cc(-c3ccc(Cl)c(Cl)c3Cl)nc3ccccc23)CC1 the results were VLA-4 inh inactive, pCIP destab inactive, GPR7 antagonist 21, GASC-1 inh inactive, GPR7 antag conf 31 and MCHR1 antagonist 39.
For CC(C)[C@@H](NC(=O)C1CCC(CNC(=O)[C@H](Cc2ccccc2)NC(=O)OC(C)(C)C)CC1)C(=O)O (stereo partly drawn) the results were VLA-4 inh inactive, pCIP destab inactive, GPR7 antagonist inactive and GASC-1 inh inactive.
For Cc1ccc(C)c(CN2CCC(CNC(=O)Nc3ccc(C)c(C)c3)CC2)c1 the results were VLA-4 inh inactive, pCIP destab inactive, GPR7 antagonist 36.4, GASC-1 inh inactive, GPR7 antag conf inactive and MCHR1 antagonist 24.8.
Screening Cc1c(N)c(C(C)(C)C)cc(C(C)(C)C)c1[N+](=O)[O-] returned VLA-4 inh inactive, pCIP destab inactive, GPR7 antagonist inactive and GASC-1 inh inactive.
`O=C(NCc1cccc(Cl)c1)c1ccc(-c2csnn2)cc1` gave VLA-4 inh inactive, pCIP destab inactive, GPR7 antagonist 25, GASC-1 inh inactive, GPR7 antag conf inactive and MCHR1 antagonist inactive.
Screening CCOC(=O)N1CCN(C(=O)c2ccc(CSc3ccc(Cl)cc3)cc2)CC1 returned pCIP destab inactive, GPR7 antagonist 25, GASC-1 inh inactive, GPR7 antag conf inactive and MCHR1 antagonist 49.
OCCN1C2=NCCCN2c2ccccc21 was read as VLA-4 inh inactive, pCIP destab inactive, GPR7 antagonist inactive and GASC-1 inh inactive.
CC(=O)Nc1ccc(C(=O)NC2CCSc3ccccc32)cc1 (stereo not drawn) was read as VLA-4 inh inactive, pCIP destab inactive, GPR7 antagonist inactive and GASC-1 inh inactive.
Screening COc1ccc(-c2cc(C)no2)cc1S(=O)(=O)N1CCN(c2cccc(C)c2)C(C)C1 (stereo not drawn) returned VLA-4 inh inactive, pCIP destab inactive, GPR7 antagonist inactive and GASC-1 inh inactive.
`Cc1ccc(C(=O)OCC(=O)NCc2ccc3c(c2)OCO3)o1` gave VLA-4 inh inactive and GASC-1 inh inactive.
COc1cc(C(=S)N2CCOCC2)ccc1OC(=O)c1ccc(Br)cc1 was read as VLA-4 inh inactive, pCIP destab inactive, GPR7 antagonist 41.5, GASC-1 inh inactive, GPR7 antag conf 65.8 and MCHR1 antagonist 81.0.
Cc1ccc(C(=O)NCc2ccc3c(c2)OCO3)o1 was read as VLA-4 inh inactive, pCIP destab inactive, GPR7 antagonist 28, GASC-1 inh inactive, GPR7 antag conf inactive and MCHR1 antagonist inactive.
Screening COc1cc(NC(=O)COc2ccc(-n3ccnc3)cc2)cc(OC)c1 returned VLA-4 inh inactive, pCIP destab inactive, GPR7 antagonist inactive and GASC-1 inh inactive.
For CCSc1ncc(/C=N/Nc2ccc(Cl)cc2)n1C the results were VLA-4 inh inactive, pCIP destab inactive, GPR7 antagonist 25, GASC-1 inh inactive, GPR7 antag conf inactive and MCHR1 antagonist 40.
Screening Cc1ccc(NC(=O)Nc2ccc3c(c2)N(C)C(=O)CS3)cc1C returned VLA-4 inh inactive, pCIP destab inactive, GPR7 antagonist inactive and GASC-1 inh inactive.
`CC(=O)O[C@@H]1C[C@H]2C(C)(C)C(=O)C=C[C@]2(C)[C@H]2CC[C@@]3(C)[C@H](c4ccoc4)OC(=O)[C@H]4O[C@]43[C@@]21C` gave VLA-4 inh inactive, pCIP destab inactive, GPR7 antagonist 28, GASC-1 inh inactive, GPR7 antag conf 42 and MCHR1 antagonist inactive.
Cc1cc(-c2ccc(C(C)C)c(S(=O)(=O)N3CCN(c4ccccc4)CC3)c2)on1 was read as VLA-4 inh inactive, pCIP destab inactive, GPR7 antagonist 27, GASC-1 inh inactive, GPR7 antag conf 30 and MCHR1 antagonist 40.
`CCOC(=O)C1(Cc2cccc(OC)c2)CCCN(S(=O)(=O)CC)C1` (stereo not drawn) gave VLA-4 inh inactive, pCIP destab inactive, GPR7 antagonist 27, GASC-1 inh inactive, GPR7 antag conf inactive and MCHR1 antagonist inactive.
O=C(CC1NCCc2ccccc21)Nc1ccccc1 (stereo not drawn) was read as VLA-4 inh inactive, pCIP destab inactive, GPR7 antagonist inactive and GASC-1 inh inactive.
CC(C)C(NC(=O)c1ccc(C(C)(C)C)cc1)C(=O)NCC(c1ccccc1)N(C)C (stereo not drawn) was read as VLA-4 inh inactive, pCIP destab inactive, GPR7 antagonist 21.5, GASC-1 inh inactive, GPR7 antag conf inactive and MCHR1 antagonist inactive.
For COc1ccccc1CNC(=O)c1n[nH]c2ccccc12 the results were VLA-4 inh inactive, pCIP destab inactive, GPR7 antagonist 30, GASC-1 inh inactive, GPR7 antag conf inactive and MCHR1 antagonist inactive.
COc1ccc(CCNC(=O)N2c3ccccc3Sc3ccccc32)cc1 was read as VLA-4 inh inactive, GPR7 antagonist 42, GASC-1 inh inactive, GPR7 antag conf 45 and MCHR1 antagonist 77.
`COc1ccccc1NC(=O)c1ccccc1NC(=O)c1cccs1` gave VLA-4 inh inactive, pCIP destab inactive, GPR7 antagonist inactive and GASC-1 inh inactive.
For CCc1ccccc1NC(=O)CN1CCN(C(=O)CCC(=O)N2CCC(c3ccccc3)=N2)CC1 the results were VLA-4 inh inactive and GASC-1 inh inactive.
`Cc1cccc(N/C(N)=N/c2nc(C)cc(C)n2)c1` gave VLA-4 inh inactive, pCIP destab inactive, GPR7 antagonist 28.5, GASC-1 inh inactive, GPR7 antag conf 38.9 and MCHR1 antagonist 54.4.
Screening CCOC(=O)c1ccc(NC(=O)c2ccc3c(c2)C(=O)N(Cc2cccnc2)C3=O)cc1 returned VLA-4 inh inactive, pCIP destab inactive, GPR7 antagonist 32, GASC-1 inh inactive, GPR7 antag conf 30 and MCHR1 antagonist 62.
`CC(C)c1ccccc1OCC(O)CN1CCN(S(=O)(=O)c2ccc([N+](=O)[O-])cc2)CC1` (stereo not drawn) gave VLA-4 inh inactive, pCIP destab inactive, GPR7 antagonist 46.7, GASC-1 inh inactive, GPR7 antag conf 45.0 and MCHR1 antagonist 76.0.
O=C(NCCN1CCOCC1)C(=O)NCC1OCCN1S(=O)(=O)c1ccccc1 (stereo not drawn) was read as VLA-4 inh inactive, pCIP destab inactive, GPR7 antagonist inactive and GASC-1 inh inactive.
`O=C(Nc1ccc(S(=O)(=O)NCc2ccccc2)cc1)C1CCCCC1` gave VLA-4 inh inactive, pCIP destab inactive, GPR7 antagonist inactive and GASC-1 inh inactive.
`Nc1ccc(NC(=O)c2ccco2)c(Cl)c1` gave VLA-4 inh inactive, pCIP destab inactive, GPR7 antagonist inactive and GASC-1 inh inactive.
